Measured values: the supplement of paper PMC3616981
± gives the standard deviation of the averaged measurements.

Compound: CC(C)c1cccc(C(C)C)c1N1C(=O)c2ccc(O)cc2C1=O
Assay: BioMAP readout fold decrease vs vehicle (vehicle/treated); higher = stronger decrease of the readout vs vehicle (values <1 mean increase)
Method: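 BioSeek BioMAP human primary cell (co-)culture systems (3C, 4H, LPS, SAg, BE3C, CASM3C, hDFCGF, KF3CT) treated with 5HPP-33 at 1.48, 4.44, 13.3 and 40 µM. Read-outs are protein levels by ELISA, proliferation and SRB total protein. Duplicate rows per assay are averaged as replicates. Tested in ToxCast Phase II for this study; exposure time not stated.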
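Note: Co-cultures of keratinocytes, bronchial epithelial and smooth muscle cells, fibroblasts, HUVECs and PBMCs under stimuli like LPS, TNF-α, IFN-γ, IL-1β, TGF-β or EGF, SRB reflecting cytotoxicity.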

Target | BioMAP readout fold decrease (1.48 µM) | BioMAP readout fold decrease (4.44 µM) | BioMAP readout fold decrease (13.3 µM) | BioMAP readout fold decrease (40 µM)
4H_SRB | 1.05 ± 0.014 | 1.12 ± 0.016 | 1.25 ± 0.031 | 1.44 ± 0.041
3C_uPAR | 1.13 ± 0.03 | 1.15 ± 0.053 | 1.43 ± 0.1 | 2.6 ± 0.15
BE3C_MIG | 0.992 ± 0.016 | 1 ± 0.021 | 1.036 ± 0.0018 | 1.36 ± 0.19
SAg_Proliferation | 1.22 ± 0.15 | 1.7 ± 0.1 | 1.76 ± 0.053 | 10.3 ± 0.41
hDFCGF_MIG | 1.01 ± 0.012 | 1.01 ± 0.0026 | 1.02 ± 0.027 | 1.42 ± 0.031
hDFCGF_VCAM1 | 1.18 ± 0.2 | 1.32 ± 0.063 | 2.03 ± 0.15 | 4.4 ± 0.3
CASM3C_VCAM1 | 1.05 ± 0.029 | 1.0767 ± 0.00049 | 1.19 ± 0.023 | 1.55 ± 0.021
hDFCGF_EGFR | 1.0619 ± 0.00028 | 1.02 ± 0.028 | 1.19 ± 0.025 | 1.291 ± 0.0087
4H_VCAM1 | 0.977 ± 0.017 | 0.978 ± 0.044 | 1.06 ± 0.018 | 2.2 ± 0.07
KF3CT_TIMP2 | 1 ± 0.025 | 0.978 ± 0.038 | 1.08 ± 0.075 | 2.5 ± 0.22
